From PubChem BioAssay AID1508600 (Functional Genomics Laboratory (NCATS/FGL), 2020) come the findings set out here.

Out of some 53,000 sequences screened, about 3,700 (7%) were called active.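 Rule for the calls: active = gene knockdowns whose robust z-score for IL-1 alpha signal is at least 2 or at most -2, so actives lie on both sides; inactive = the rest.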 Shown is part of a subset that was picked to be rich in actives.

The nature of the test: Components of the Cytosolic LPS Sensing Pathway: Gene Identification via Genome-wide siRNA Screen.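 Note: robust z of the log signal after scaling to non-targeting control siRNA wells of the plate.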 The settings on record: RAW264.7 macrophages, IL-1a HTRF, actives lie on both sides, screened at 100 nM (by protocol), cells primed 5 h with Pam3CSK4 first. In outline: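 Three distinct siRNAs per gene were tested singly at 100 nM in RAW264.7 macrophages. Following Pam3CSK4 priming and 24 hour LipidA transfection, IL-1a secretion was read by HTRF.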
(In general: In TR-FRET formats the signal depends on donor and acceptor labels being close together.)
Take GGACGGUAGCCAUAUUAAUTT against Spink2: the z-score is -0.385 (inactive).

Turning to CCCGAAAGACAUGUAUUCGTT against Mrps18b, the z-score was -0.38 (inactive). As for GGAACUGGACUUAUUCCACTT against Wnt5b, the figure is 0.652 (inactive); as for GGAACCUACUGCUACAUCATT against Sftpc, 2.24 (active). As for GCCCAUCACUUAUAGUGGGTT against Usf2, the figure is -0.799 (inactive); as for GGUUUAGCAUCGUCCUAUATT against Crmp1, -0.495 (inactive). As for GCUUCCUCUUAUCAUAUAATT against Rgs13, the figure is -0.119 (inactive); as for GCCGUUUCGUGUGGUAUUUTT against Tm4sf1, -2.64 (active); as for “GGGACCAGAACAAAGUGGUTT against Olfr487”, 0.474 (inactive). As for CCAGAAGAACAAGGAAGUATT against Gm6460, the z-score is -0.914 (inactive).

GCAUGACCUCAGGUUUUCUTT against Il20rb: the z-score was 1.57 (inactive). Then GGGCUUCAAACCCACAGAATT against Nova2, with -1.19 (inactive). As for GGAAGGAGAAGAAAACAUATT against Gtf3c6, the figure is -2.13 (active); as for GUCCUGAAAAUGCUAUUCUTT against Olfr68, 0.281 (inactive).

Take CGAGAAGGGUCAUAUGAGCTT against Rbp4: the z-score was -1.84 (inactive). Consider GGGUAGCUACGAAGAGGAATT against Ros1, for which the z-score was 1.72 (inactive). Take CGGGUAAUAAGGAUUUGGGTT against Cadm4: the z-score is 2.05 (active).

GGGUGGGAGACGAAGAUAATT against Usp17lf: the z-score was -0.12 (inactive). In the case of GCAUCUCAAGGAUCUUCGGTT against Syngr4, the z-score was -0.0821 (inactive). GCGGCCUCUUGAAUGAUUCTT against Ccndbp1: the z-score is 2.16 (active).

Turning to GCAAAACCUAACUAUGUUUTT against Mterf3, the z-score is -0.879 (inactive). Then GGAAGCUGAUGGCUAUGACTT against Arc, with -0.943 (inactive). Then GGACAUUCUCUACCGAAUATT against Acsm1, with 2.04 (active); and GGUAACGGGACCAACACUUTT against Otop3, with 1.26 (inactive); and GGGAAGAGUUGGAUCGAUCTT against Shkbp1, with -0.0675 (inactive). Then CGGGCUCAGGUAAAACUCUTT against Ddx31, with -0.217 (inactive); and CCAGCGAUCUUCCCAUUCUTT against Ccr8, with -0.844 (inactive).

With GGCAGAUUCAGAAUUGUCUTT against Il17a, the z-score is -2.58 (active). As for GGGUAAAAGGCUUUUUUGUTT against St8sia6, the figure is -0.699 (inactive); as for GGACACCAAAGUGAAUACATT against Cdhr5, 0.122 (inactive). Then GCAUCAAAUAGUGGUACCUTT against Lsm14a, with -0.209 (inactive); and GGGAUACUUUUUAUUCAGGTT against Nmu, with -0.0461 (inactive). Then GGCUUCUAAGCAUACUCAGTT against Iqsec1, with -0.257 (inactive); and GGGCAUUGAAGCAAAUAUATT against Tmprss15, with 0.323 (inactive). As to GGGUACGUGAAGAAACUUCTT against Meig1, the z-score was -2.23 (active). As for GGAGACGAGAGGAUCCUCUTT against Chga, the figure is -1.56 (inactive); as for GAGGGUGUGCAUUCUUCUATT against Olfr1242, -0.766 (inactive). Consider GACCUGUUUUGUCUUUUGCTT against Ms4a4c, for which the z-score is 1.34 (inactive). Consider CCUCAUUCGAUACAUCUGUTT against Ints3, for which the z-score is 0.319 (inactive). Regarding GGAUUCAAGCAUCGGAUUGTT against Adamts6, the z-score was 1.11 (inactive). Then GGAGCUUGAAAUUGUCAUUTT against Magoh, with -3.51 (active); and GGACAAAAUAAUGCUUUCUTT against Cnnm1, with 0.0436 (inactive). As for CCACGAGAAGUGGAUAUUATT against Plcxd3, the figure is -1.1 (inactive); as for CGUUAACUCUCGGACGAUCTT against Fitm1, 0.576 (inactive); as for GCAAUGAGUACUAUCAUACTT against Gnal, -2.71 (active). GGAGCUUGCUCAGACUACUTT against Cct8: the z-score is -0.914 (inactive). As for GCCAUGUCAAUCAAUCACUTT against Nucks1, the figure is -2.57 (active); as for GGGUGAAAGAAAGAAAGAATT against Plp1, -0.883 (inactive). For the sequence CCUUCCUGUCCAUGUACCUTT against Olfr412, the z-score was 0.879 (inactive). For GCCCAAACUCAAGCAAGUCTT against Trpm3, the z-score is 2.37 (active). Regarding GGCCAGAUAGCAAAACAGCTT against Mpst, the z-score is 0.897 (inactive). For the sequence CCAAGCUAUUGGCCCUGACTT against Defb38, the z-score was 0.251 (inactive). Turning to CCAAUGGAACAUUAAGUGATT against Psma1, the z-score was -0.485 (inactive). For the sequence GCCAGUCAUGCCUAUUUUCTT against Zmym6, the z-score was -0.528 (inactive).

Turning to GGCACUGAAGGAGAACCUGTT against Rbbp8nl, the z-score was -0.336 (inactive).

As to GGACACCUCGAGAUUCUCUTT against Actl11, the z-score was -0.186 (inactive). Then GGCCUAGGGAAAGCUAUGGTT against Nat8f3, with -2.57 (active); and CGAAGUGAAAAGUAUGACCTT against Lrrc72, with -0.083 (inactive). Then GCUGGAAAUGACACUGCCUTT against C1qtnf7, with 1.45 (inactive). As for GCUUCUAAAUUUGGUUCUGTT against 9830163H01Rik, the figure is -0.389 (inactive); as for GCUAUGUCAACAGUAACAUTT against Mmel1, -0.683 (inactive); as for GGCGUGAUCGCUCUCCAAUTT against Ncoa5, 0.834 (inactive). GGAAAUGCCAUAGUCCUAUTT against Mrgprb5: the z-score was -2.54 (active). Take GGCAUGUGGAAAACCUCCUTT against Lrrc46: the z-score was -0.413 (inactive). As for “GGGCUGACCAGUUUGAGUATT against Polr2h”, the z-score is -2.7 (active).

On to CGAAGCUCAACAGAUUCCUTT against Prl7a2, for which the z-score is -0.278 (inactive).

Take CGAAUACUACGCCAAGAUUTT against Abca2: the z-score was -0.867 (inactive). As to CGAGAAGGAUAUAAUUGUUTT against Klhl18, the z-score is 0.449 (inactive). Then GGGUCAAGGUAGUAGUACCTT against Tob1, with 0.275 (inactive); and GCGAUUCAGAGACCUAUGGTT against Aven, with -2.22 (active). With GGGACUUUGGUCAAUAAUGTT against Tcf19, the z-score was 0.247 (inactive). In the case of GCAGAAGUUCAUUUUCCUATT against Olfr145, the z-score is 0.969 (inactive). For the sequence GGGACACACCAUCAAAAGGTT against Kank4, the z-score was -2.32 (active). Then GGCAUAUUCCGUUUUUAAATT against Pafah1b1, with -1.09 (inactive). For GGGCUGAAGUGAAAACAGCTT against Mmp8, the z-score was -0.523 (inactive). Turning to GGCUAAUAGACUUAUUAGGTT against Cdip1, the z-score was 0.45 (inactive).

As to GGACAACUCGAGUCUUAAATT against Poln, the z-score was 1 (inactive). With GUCCGUCUCGGAGAAAUGUTT against Ccdc106, the z-score was -2.28 (active). For the sequence GCUAUCGUGAUAAUCUGGATT against Gxylt2, the z-score was -0.113 (inactive). Consider GCGAUUGAUGAAUUUCGACTT against Atp9b, for which the z-score is 0.616 (inactive). In the case of CCACAUGCCUGAGAGAUUCTT against Spp2, the z-score is 1.28 (inactive). On to CCAAGGGUCACCUAUUUUUTT against Kcna5, for which the z-score is 1.97 (inactive). GGGCUCUUGUGUUAAGGCATT against Krt27: the z-score is -0.119 (inactive). In the case of GCCUGUGUAUUCUCGCUAUTT against Mon1a, the z-score is 0.345 (inactive). In the case of GGGCCACUGCCAAAUACUATT against 2510009E07Rik, the z-score was 3.33 (active). Consider GGCCCAACAAUACCUGCUGTT against Rgs17, for which the z-score is -1.5 (inactive).

For the sequence GGCAGCAAAGUCAAGAUGUTT against Msgn1, the z-score was -1.82 (inactive). Take GGUGCAGAAGCUCAAGUUCTT against Cpne2: the z-score was 2.44 (active). In the case of GCAGGAACACUGGUUUGAATT against Otud5, the z-score is -0.653 (inactive).

On to GCACCUGAAGACUAAUGUUTT against Gcnt2, for which the z-score was 0.509 (inactive). For GGCUGAAAAUAUUUUCAGATT against Garnl3, the z-score was -0.1 (inactive). As for GCGAAUGAUAUGUAUCAGATT against Pik3r1, the figure is 0.647 (inactive). As for CGUGCUCAUUUAGGUUAUATT against Zfp57, the figure is 1.15 (inactive). In the case of GGCUUUGGAAUGAGAGCUUTT against Dynlrb1, the z-score is -2.07 (active). As to GAGCAAUGAGCAGAGAUUCTT against H2-D4, the z-score was 1.93 (inactive).

GGGAAGAAAUCAACGAUAATT against Gpa33: the z-score is -0.0673 (inactive).

Consider GGAUAACUCUUUCAAAGACTT against Lrit2, for which the z-score was 0.768 (inactive). CGGGUUCUACUAUCAUGCATT against Ltbp4: the z-score was 0.259 (inactive).

Take GGUAGAUUAUAGCAAAAUGTT against Ik: the z-score is -2.23 (active). Then GGAAAGGAUAAAGUAUAUCTT against Aspm, with -0.0167 (inactive); and GGCAUUUAAAACUCAUUGUTT against G6pdx, with -1.47 (inactive); and CCUCCAUUGAUACUCAAGUTT against Pycr1, with 0.0219 (inactive).

Take GCAAAAGUGUAUCAUGAUGTT against Olfr1052: the z-score is -2.17 (active). As for GGGAAGCCUUUUUUAUCGGTT against V1rb5, the figure is 0.838 (inactive); as for GGCUAUGUUAAUUUGUCCCTT against Hc, 0.00272 (inactive). As for GUCACUGUGAUGGGAAAUUTT against Olfr895, the figure is -0.847 (inactive); as for GCUGUCUCGUCAUUUAAGATT against Dym, -0.461 (inactive); as for GCGGAGAAUAACAUAUCUCTT against Fut8, -0.521 (inactive).
